# Experimental data published in PubChem BioAssay (Tox21).
# Values without a mark were called inactive. Results filed as inconclusive are left out. Entries that show only a call come without a potency. Activity calls are given as the source filed them. Unless noted, the call rests on the fitted dose curve; in most records, active means well fitted curve in the direction sought with a large enough effect in the repeat runs; inconclusive means weak or mixed curves; inactive means no such curve, though single readings can be large; an effect the other way counts as inactive or inconclusive.
# Tests used:
# [1] = qHTS assay to test for compound auto fluorescence at 535 nm (green) in HEK293 cells (AID 720680)
# [2] = qHTS assay to test for compound auto fluorescence at 460 nm (blue) in HEK293 cell free culture (AID 720681); further: potency means the concentration at half of the fitted maximal effect
# Summary of the method: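 Blue fluorescence (Ex 405/Em 460 nm, triamterene-equivalent) was read immediately after pin transfer of compound or DMSO into medium (DMEM, 10% FBS) without cells.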
# [3] = qHTS assay to test for compound auto fluorescence at 535 nm (green) in HEK293 cell free culture (AID 720682)
# Summary of the method: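 Measurement is a direct plate read of green fluorescence (485 nm in, 535 nm out) after compound addition to serum-supplemented DMEM lacking cells, with fluorescein used to express intensities.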
# [4] = qHTS assay to test for compound auto fluorescence at 590 nm (red) in HEK293 cell free culture (AID 720683)
# Summary of the method: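 Red-channel autofluorescence of compounds in culture medium (DMEM, 10% FBS), no cells, measured at 540/590 nm. Rose Bengal sodium is the reference fluorophore for equivalence.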
# [5] = qHTS assay to test for compound auto fluorescence at 590 nm (red) in HepG2 cell free culture (AID 720684)
# Summary of the method: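 Steps: dispense MEM/10% FBS medium, no cells; pin compound or DMSO vehicle; read red channel, Ex/Em 540/590 nm. Output given as Rose Bengal sodium equivalents.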
# [6] = qHTS assay to test for compound auto fluorescence at 460 nm (blue) in HepG2 cell free culture (AID 720685)
# Summary of the method: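 Compound (23 nL) or DMSO pinned into cell-free MEM with 10% FBS; blue fluorescence read at 405/460 nm excitation/emission, expressed as auto-fluorescence equivalency to triamterene.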
# [7] = qHTS assay to test for compound auto fluorescence at 535 nm (green) in HepG2 cell free culture (AID 720686)
# [8] = qHTS assay to test for compound auto fluorescence at 460 nm (blue) in HepG2 cells (AID 720687)
# Summary of the method: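 Blue-channel autofluorescence (Ex/Em 405/460 nm, triamterene-equivalent) was measured after 1 hr compound exposure at 37 C, 5% CO2. Cells were HepG2, plated overnight at 37 C in MEM plus 10% FBS.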
# [9] = target: Glucocorticoid receptor (Homo sapiens) (UniProt P04150); test: qHTS assay to identify small molecule agonists of the glucocorticoid receptor (GR) signaling pathway (AID 720691; active means well fitted activation curve with a large enough effect in the signal ratio in the repeat runs, not every such curve was filed as active; the % refers to the signal ratio)
# Summary of the method: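 qHTS in GR-bla HeLa cells: 4 h settling at 37 C/5% CO2, 18 h compound incubation at 37 C, 2 h LiveBLAzer B/G FRET substrate at room temperature, fluorescence intensity measured.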
# [10] = target: Glucocorticoid receptor (Homo sapiens) (UniProt P04150); test: qHTS assay to identify small molecule antagonists of the glucocorticoid receptor (GR) signaling pathway (AID 720692; active means well fitted inhibition curve with a large enough effect in the signal ratio in the repeat runs, not every such curve was filed as active; the % refers to the signal ratio)
# Summary of the method: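 Inhibition of glucocorticoid signalling is measured in HeLa cells with a GRE-controlled beta-lactamase reporter; cells are co-treated with compound and 5 nM dexamethasone (final) for 18 h before FRET substrate readout.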
# [11] = qHTS assay to identify small molecule antagonists of the glucocorticoid receptor (GR) signaling pathway - cell viability counter screen (AID 720693); further: nearly all actives have a fitted effect of over 55% in size
# [12] = qHTS assay for identifying genotoxic compounds that show differential cytotoxicity against isogenic chicken DT40 cell lines with known DNA damage response pathways - wild type cell line (AID 743012); further: nearly all actives have a fitted effect of over 60% in size; further: potency means the concentration at half of the fitted maximal effect
# Summary of the method: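 First, wild type DT40 cells were plated at 300 per well and equilibrated about 0.5 h at 37 C/5% CO2. Next, compounds in DMSO were added and exposure lasted 40 h. Finally, CellTiter-Glo was added for 30 min at room temperature and luminescence recorded.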
# [13] = qHTS assay for identifying genotoxic compounds that show differential cytotoxicity against isogenic chicken DT40 cell lines with known DNA damage response pathways - Rev3 mutant cell line (AID 743014); further: nearly all actives have a fitted effect of over 55% in size; further: potency means the concentration at half of the fitted maximal effect
# [14] = qHTS assay for identifying genotoxic compounds that show differential cytotoxicity against isogenic chicken DT40 cell lines with known DNA damage response pathways - Rad54/Ku70 mutant cell line (AID 743015); further: nearly all actives have a fitted effect of over 60% in size; further: potency means the concentration at half of the fitted maximal effect
# [15] = qHTS assay to identify small molecule antagonists of the androgen receptor (AR) signaling pathway - cell viability counter screen (AID 743033; further: nearly all actives have a fitted effect of over 45% in size)
# [16] = qHTS assay to identify small molecule antagonists of the androgen receptor (AR) signaling pathway using the MDA cell line - cell viability counter screen (AID 743041; further: nearly all actives have a fitted effect of over 45% in size)
# Summary of the method: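 Cells were plated at 3,000 per well and left 5 h. Compounds in DMSO were then pinned in, followed by R1881. After 16 h at 37C, CellTiter-Fluor fluorescence gave viability.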
# [17] = target: Androgen receptor (Homo sapiens) (UniProt P10275); test: qHTS assay to identify small molecule antagonists of the androgen receptor (AR) signaling pathway (AID 743035; active means well fitted inhibition curve with a large enough effect in the signal ratio in the repeat runs, not every such curve was filed as active; the % refers to the signal ratio)
# Summary of the method: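 Beta-lactamase FRET read (2 h RT incubation with LiveBLAzer B/G) following 16 h of compound plus R1881 treatment of AR-UAS-bla HEK293 cells, which had been pre-incubated 4 h at 37C.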
# [18] = target: Androgen receptor (Homo sapiens) (UniProt P10275); test: qHTS assay to identify small molecule agonists of the androgen receptor (AR) signaling pathway using the MDA cell line (AID 743040; further: nearly all actives have a fitted effect of over 20% in size)
# Summary of the method: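 Cells plated, 5 h at 37C/0% CO2; compound or DMSO pinned; 16 h at 37C; ONE-Glo added; luminescence measured after 30 min at room temperature. Reporter line: MDA-kb2 with MMTV-luciferase responsive to AR and GR.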
# [19] = target: Androgen receptor (Homo sapiens) (UniProt P10275); test: qHTS assay to identify small molecule antagonists of the androgen receptor (AR) signaling pathway using the MDA cell line (AID 743042; further: nearly all actives have a fitted effect of over 55% in size)
# Summary of the method: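 Antagonist mode: compounds plus R1881 agonist added to MDA-kb2 AR-luc cells, incubated 16 h at 37C. Luciferase reporter luminescence quantified, with multiplexed CellTiter-Fluor readout for cell viability.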
# [20] = target: Androgen receptor (Homo sapiens) (UniProt P10275); test: qHTS assay to identify small molecule agonists of the androgen receptor (AR) signaling pathway (AID 743036; active means well fitted activation curve with a large enough effect in the signal ratio in the repeat runs, with a control signal flat, not every such curve was filed as active; the % refers to the signal ratio)
# Summary of the method: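 Beta-lactamase under UAS control, stably integrated in HEK293 GripTite cells, reports receptor activation. After 16 h compound treatment, cells received FRET substrate for 2 h at room temperature before fluorescence reading.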
# Chain of Androgen receptor (Homo sapiens) (P10275 whole entry, looked up): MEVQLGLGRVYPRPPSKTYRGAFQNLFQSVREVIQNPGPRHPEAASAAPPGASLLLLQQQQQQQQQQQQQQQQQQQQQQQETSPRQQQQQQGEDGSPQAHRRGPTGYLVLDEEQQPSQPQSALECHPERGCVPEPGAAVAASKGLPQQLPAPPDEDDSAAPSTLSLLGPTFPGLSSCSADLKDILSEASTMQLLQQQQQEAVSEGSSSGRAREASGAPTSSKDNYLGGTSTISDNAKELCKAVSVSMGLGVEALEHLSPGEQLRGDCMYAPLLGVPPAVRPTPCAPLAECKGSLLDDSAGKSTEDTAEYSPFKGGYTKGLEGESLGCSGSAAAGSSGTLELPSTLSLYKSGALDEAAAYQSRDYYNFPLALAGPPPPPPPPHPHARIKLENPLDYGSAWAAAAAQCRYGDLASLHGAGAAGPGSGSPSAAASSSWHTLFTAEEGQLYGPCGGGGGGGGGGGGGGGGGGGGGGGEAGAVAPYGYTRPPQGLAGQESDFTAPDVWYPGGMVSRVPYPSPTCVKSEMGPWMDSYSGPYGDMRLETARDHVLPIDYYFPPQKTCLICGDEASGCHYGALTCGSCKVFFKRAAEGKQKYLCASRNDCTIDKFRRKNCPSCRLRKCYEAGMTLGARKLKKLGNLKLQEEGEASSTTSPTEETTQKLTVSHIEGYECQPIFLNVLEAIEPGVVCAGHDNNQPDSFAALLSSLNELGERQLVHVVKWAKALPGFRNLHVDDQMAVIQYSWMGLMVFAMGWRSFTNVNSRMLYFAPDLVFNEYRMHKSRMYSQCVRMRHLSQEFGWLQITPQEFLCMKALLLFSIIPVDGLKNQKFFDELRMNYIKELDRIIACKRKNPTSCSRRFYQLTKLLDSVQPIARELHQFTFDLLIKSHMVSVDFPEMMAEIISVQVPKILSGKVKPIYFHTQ
# Chain of Glucocorticoid receptor (Homo sapiens) (P04150 whole entry, looked up): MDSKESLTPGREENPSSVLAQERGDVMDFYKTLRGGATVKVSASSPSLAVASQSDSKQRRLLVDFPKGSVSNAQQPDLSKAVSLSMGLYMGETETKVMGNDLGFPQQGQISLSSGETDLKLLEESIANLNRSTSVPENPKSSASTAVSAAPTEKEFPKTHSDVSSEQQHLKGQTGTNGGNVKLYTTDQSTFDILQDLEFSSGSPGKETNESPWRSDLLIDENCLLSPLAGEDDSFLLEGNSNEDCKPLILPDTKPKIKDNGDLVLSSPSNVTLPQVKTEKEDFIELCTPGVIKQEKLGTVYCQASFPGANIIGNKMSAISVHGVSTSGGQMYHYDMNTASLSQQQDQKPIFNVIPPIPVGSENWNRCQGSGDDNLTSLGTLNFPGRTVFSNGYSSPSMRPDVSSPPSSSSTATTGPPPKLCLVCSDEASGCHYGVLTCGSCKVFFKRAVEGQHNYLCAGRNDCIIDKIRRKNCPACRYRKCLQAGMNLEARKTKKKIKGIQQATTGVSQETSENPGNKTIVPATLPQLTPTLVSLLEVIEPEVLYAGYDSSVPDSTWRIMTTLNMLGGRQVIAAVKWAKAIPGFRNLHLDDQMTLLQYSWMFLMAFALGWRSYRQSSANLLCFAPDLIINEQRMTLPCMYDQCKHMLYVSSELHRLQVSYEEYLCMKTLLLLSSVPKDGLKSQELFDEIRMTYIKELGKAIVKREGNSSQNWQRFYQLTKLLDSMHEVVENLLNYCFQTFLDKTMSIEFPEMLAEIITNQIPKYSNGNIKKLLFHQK
SMILES,outcome [1],Potency [2],outcome [3],outcome [4],outcome [5],outcome [6],outcome [7],outcome [8],Potency [9],Potency [10],Potency [11],Potency [12],Potency [13],Potency [14],Potency [15],Potency [16],Potency [17],outcome [18],Potency [19],outcome [20]
CCCCCCCCCCCC(=O)OCC,inactive,inactive,inactive,inactive,inactive,inactive,inactive,inactive,inactive,inactive,inactive,inactive,inactive,inactive,inactive,inactive,–,–,–,–
CC(O)CN (stereo not given),inactive,inactive,inactive,inactive,inactive,inactive,inactive,inactive,inactive,inactive,inactive,inactive,inactive,inactive,inactive,inactive,–,–,–,–
C=Cc1ccc(C=C)cc1,inactive,inactive,inactive,inactive,inactive,inactive,inactive,inactive,inactive,–,inactive,inactive,inactive,inactive,inactive,inactive,–,–,–,–
CCCc1ccc(OC)cc1,inactive,inactive,inactive,inactive,inactive,inactive,inactive,inactive,inactive,inactive,inactive,inactive,–,inactive,inactive,inactive,inactive,inactive,inactive,–
CCC(CC)C(=O)O,inactive,inactive,inactive,inactive,inactive,inactive,inactive,inactive,inactive,inactive,inactive,–,inactive,inactive,inactive,inactive,–,–,–,–
CCCOC(C)=O,inactive,inactive,inactive,inactive,inactive,inactive,inactive,inactive,inactive,inactive,inactive,inactive,inactive,inactive,inactive,–,–,inactive,inactive,inactive
CCCCOc1ccc(N)cc1,inactive,inactive,inactive,inactive,inactive,inactive,inactive,inactive,inactive,inactive,inactive,inactive,inactive,inactive,inactive,inactive,–,–,–,–
Clc1nc2ccccc2nc1Cl,inactive,inactive,inactive,inactive,inactive,inactive,inactive,inactive,inactive,–,inactive,inactive,inactive,inactive,inactive,inactive,–,–,–,–
CC(C)CCCCCOC(=O)CS,inactive,inactive,inactive,inactive,inactive,inactive,inactive,inactive,inactive,inactive,inactive,61.1 µM (active),54.5 µM (active),54.5 µM (active),inactive,inactive,–,–,–,–
OCCc1ccncc1,inactive,inactive,inactive,inactive,inactive,inactive,inactive,inactive,inactive,inactive,inactive,inactive,inactive,inactive,inactive,inactive,–,–,–,–
CCCc1nc(C)c2c(=O)[nH]c(-c3cc(S(=O)(=O)N4CCN(CC)CC4)ccc3OCC)nn12,inactive,inactive,inactive,inactive,inactive,inactive,inactive,inactive,inactive,inactive,inactive,inactive,inactive,inactive,inactive,inactive,inactive,–,inactive,–
O=C(O)c1cccnc1Nc1cccc(C(F)(F)F)c1,inactive,inactive,inactive,inactive,inactive,inactive,inactive,inactive,inactive,inactive,inactive,–,inactive,inactive,inactive,inactive,–,–,–,–
COc1ccc(CN(CCN(C)C)c2ncccn2)cc1,inactive,inactive,inactive,inactive,inactive,inactive,inactive,inactive,inactive,inactive,inactive,inactive,inactive,inactive,inactive,–,–,–,–,–
CO[C@@H]1COCC[C@@H]1N[C@@H]1CC[C@@](C(=O)N2CCc3ncc(C(F)(F)F)cc3C2)(C(C)C)C1,inactive,inactive,inactive,inactive,inactive,inactive,inactive,inactive,inactive,inactive,inactive,–,–,–,inactive,–,–,–,–,–
C=C[Si](OCC)(OCC)OCC,inactive,inactive,inactive,inactive,inactive,inactive,inactive,inactive,inactive,inactive,inactive,inactive,inactive,inactive,inactive,–,–,–,–,–
CC[C@H](NC(C)C)[C@H](O)c1ccc(O)c2[nH]c(=O)ccc12,inactive,14.1 µM (active),inactive,inactive,inactive,inactive,inactive,inactive,inactive,–,inactive,inactive,inactive,inactive,inactive,inactive,inactive,inactive,inactive,inactive
CC1=C(C)C(=O)C(C(CCCCCC(=O)O)c2ccccc2)=C(C)C1=O (stereo not given),inactive,inactive,inactive,inactive,inactive,inactive,inactive,inactive,inactive,inactive,inactive,–,inactive,inactive,inactive,inactive,–,–,–,–
